# About 2,600 (0.7%) of roughly 370,000 compounds were called active.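 How the source made its calls: active means inhibition above a per-plate cutoff, mean inhibition of test wells between control levels plus 3 SD (cut at about 38% in these data); inactive means the rest.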 The list comes from a sample in which actives are over-represented; it also holds similar structures and randomly drawn compounds.
# Biological target: COUP transcription factor 2 (Homo sapiens) (UniProt P24468)
# Assay: COUP-TFII reporter suppression in human cells – cell-based, luciferase reporter, HEK293T, luminescence, primary screen (AID 686940);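 further: cells cotransfected with COUP-TFII expression vector driving the NGFI-A reporter; 0% = median of COUP-TF2 test wells and 100% = reporter-only cells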
# Details: HEK293T NGFI-A luciferase reporter, at 8.6 µM, stronger effect = higher value
# Chain of COUP transcription factor 2 (Homo sapiens) (P24468 whole entry, looked up): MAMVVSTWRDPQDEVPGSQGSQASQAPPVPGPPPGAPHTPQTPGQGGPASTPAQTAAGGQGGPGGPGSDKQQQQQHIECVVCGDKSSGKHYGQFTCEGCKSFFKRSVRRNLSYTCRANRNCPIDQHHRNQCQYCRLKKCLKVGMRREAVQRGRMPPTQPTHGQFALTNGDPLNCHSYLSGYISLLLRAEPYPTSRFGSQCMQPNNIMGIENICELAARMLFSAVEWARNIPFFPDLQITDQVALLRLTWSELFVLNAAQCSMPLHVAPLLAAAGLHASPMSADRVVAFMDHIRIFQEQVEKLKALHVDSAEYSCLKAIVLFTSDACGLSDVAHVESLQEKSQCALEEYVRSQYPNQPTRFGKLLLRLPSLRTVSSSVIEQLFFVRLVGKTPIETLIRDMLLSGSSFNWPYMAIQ
row,Compound,inhibition
1,Cc1cc2nnc(SCC(=O)N3CCN(c4ccccc4)CC3)n2c(N)n1,8.19% (inactive)
2,C=CCSc1nsc(NC(=O)Nc2cccc(C(C)=O)c2)n1,38.1% (active)
3,Cc1ccc(NC(=O)c2ccc(S(=O)(=O)NCC3CCCO3)cc2)cc1C (centres undefined),-13.5% (inactive)
4,CCCCNc1nc2c(c(=O)n(C)c(=O)n2C)n1Cc1cccc(OC)c1,53.5% (active)
5,CC1(C)CC2CC(C)(CN2c2ncnc3ccc(Br)cc23)C1 (centres undefined),16.5% (inactive)
6,Cc1ccc(NC(=O)Cc2cccc(F)c2)c(S(=O)(=O)N2CCOCC2)c1,-8.19% (inactive)
7,Cc1nc(-c2ccc(Cl)cc2)sc1C1(C)CC(c2ccccc2F)=NO1 (centres undefined),-23.8% (inactive)
8,Cc1ccc(F)cc1NC(=O)CSCc1c(C)noc1C,2.99% (inactive)
9,COc1cccc(CNc2nc(NCc3ccccc3OC)nc3ccsc23)c1,39.1% (active)
10,CCCCCCCCn1c2c(c(=N)c3c1CCC3)CCCC2,84.5% (active)
11,Cc1cc(C)cc(NC(=O)N2CCC(N(C)CCC(C)C)CC2)c1,1.48% (inactive)
12,CCOC(=O)[C@]12CCCCC/C=C\1N(Cc1ccc(OC)cc1)C(=O)[C@H]2CC(=O)NCc1ccc(C)o1,-9.71% (inactive)
13,CCc1ccccc1OCC(=O)Nc1ccc(C)c(S(=O)(=O)N2CCCCCC2)c1,16.9% (inactive)
14,C=CCN1C(=O)[C@H](CC(=O)NCCCN2CCCC2=O)[C@@]2(C(=O)OCC)CCCC=C12,-4.55% (inactive)
15,C=CCN(Cc1ccc2c(c1)OCO2)C(C#CC1CC1)C(C)(C)C (centres undefined),9.73% (inactive)
16,CCc1ccccc1NC(=O)c1cc(-c2ccc3c(c2)OCO3)on1,-0.24% (inactive)
17,COC(=O)[C@]1(C#N)CC(=O)N(CC2CCCCC2)[C@@H]1c1ccccc1,-5.14% (inactive)
18,Cc1ccc(-n2c(SCC(=O)Nc3cccc4ccccc34)nnc2-c2ccco2)cc1,6.67% (inactive)
19,Cc1nc(C(=O)Nc2ccc(Cl)cc2)sc1C1(C)CC(c2ccccc2)=NO1 (centres undefined),5.05% (inactive)
20,CCC(C)[C@@H](C(=O)OC)N(CCc1cn(Cc2ccccc2)nn1)S(=O)(=O)c1ccccc1Br (some centres undefined),-9.93% (inactive)
21,C/C(CCc1ccccc1)=N\NC(=O)c1ccc(CN2CCOCC2)cc1,-14.4% (inactive)
22,CC(C)(C)c1ccc(C(=O)Nc2cc(Cl)c(Br)cc2C(=O)O)cc1,7.25% (inactive)
23,C=CCN1C(=O)[C@@H](CC(=O)NCCCCc2ccccc2)[C@]2(C(=O)OCC)CCCCC/C=C/12,-17.9% (inactive)
24,COc1ccccc1C(=O)CSc1nnc(-c2ccccn2)n1-c1ccccc1,9.59% (inactive)
25,COc1ccccc1CNc1nc(Nc2ccccc2Cl)c2sccc2n1,60.3% (active)

row,Compound,inhibition
1,CCCOc1ccc(Cc2c(O)nc(SC)[nH]c2=O)cc1C,17.2% (inactive)
2,O=C(Nc1ccccc1)N1CCN(Cc2nc3ccccc3c(=O)[nH]2)CC1,13.6% (inactive)
3,Cc1ccc(-c2nnc(SCC(=O)Nc3ccc(Oc4ccccc4)cc3)n2Cc2ccco2)cc1,13.6% (inactive)
4,O=C(C1CCN(S(=O)(=O)c2ccccc2)CC1)N1CCN(C2CCCCC2)CC1,-29.2% (inactive)
5,CCCC[C@H]1C2CC(OC(=O)NCc3ccccc3)C(C2)[C@H]2CCCCN21 (some centres undefined),2.27% (inactive)
6,C=CCOC/C=C/C#CCN(CC=C)Cc1ccc(OC)cc1OC,-4.38% (inactive)
7,O=C(NCCSCc1ccccc1)c1ccc(Cl)c(S(=O)(=O)N2CCOCC2)c1,11% (inactive)
8,COc1ccc(-n2c(SCC(=O)Nc3ccc(C)c(Cl)c3)nc3ccccc3c2=O)cc1,2.13% (inactive)
9,N#Cc1ccccc1OC[C@@H](O)CN1CCC(C(O)(c2ccccc2)c2ccccc2)CC1,-5.47% (inactive)
10,Cc1ccc(NC(=O)c2ccc(CSc3ncnc4nc[nH]c34)cc2)c(C)c1,-6.98% (inactive)
11,O=S(=O)(c1ccccc1)N1CCC(c2nc3ccccc3o2)CC1,-11.5% (inactive)
12,O=C(CSc1nc2ccccc2s1)N=Nc1c(O)[nH]c2ccccc12,8.58% (inactive)
13,CN(C)[C@H]1CCN(c2cccc3c2S(=O)(=O)N2CC[C@H](C2)O3)C1,-16.6% (inactive)
14,CN[C@H]1C[C@H]2c3cc(N4CCOCC4)ccc3CCN2C[C@H]1[C@H](C)O,-0.62% (inactive)
15,CCCCn1c(SCc2ncc(-c3ccccc3)o2)nc2cc(S(N)(=O)=O)ccc21,47% (active)
16,COC(=O)C[C@@H]1CC[C@@H]2[C@H](COc3ccc(NC(=O)c4cccc(F)c4)cc3C(=O)N2C)O1,-0.62% (inactive)
17,COC(=O)[C@H](C(C)C)N(CCCc1cn(Cc2ccccc2)nn1)S(=O)(=O)c1ccc(F)cc1Br,9.49% (inactive)
18,CCN(CC)C(=O)CC[C@@H]1CC[C@]2(CCCN(S(=O)(=O)C3CCCCC3)C2)O1,10.7% (inactive)
19,COc1ccc(N2CCN(CCNS(=O)(=O)c3ccc(C(C)(C)C)cc3)CC2)cc1,2.21% (inactive)
20,O=C(O)c1ccc(NC(=O)c2ccc(COc3ccc(Cl)cc3)o2)cc1,-7.9% (inactive)
21,CCc1ccc(-c2nc(SCC(=O)NC3CCCC3)n[nH]2)cc1,53.3% (active)
22,COc1cc(C(=O)Nc2cc(C(F)(F)F)ccc2N2CCOCC2)ccc1O,-16.6% (inactive)
23,Cc1sc2nc(SCC(=O)c3ccc(O)c(O)c3)n(Cc3ccco3)c(=O)c2c1C,7.6% (inactive)
24,OC[C@@H]1CN(Cc2ccncc2)C[C@H](n2cnc3c(N4CCN(c5ccccc5)CC4)ncnc32)O1,65.7% (active)
